# “And” between values parts separate entries of the source, which are not always exact repeats. Equal entries are not always repeated. Compounds without any hit were thinned out: in the full panel of roughly 83,000, 20% have a hit.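 Cells were grown in 96-well plates and exposed to the test compound at a single concentration for 48 hours; results are reported as percent growth, with values below 10 considered active.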 Unmarked numbers belong to inactive results.
# Test system: HL-60(TB) leukemia
# Experiment: NCI-60 one-dose screen, 48 h (100 = growth as untreated, 0 = no growth, -100 = all killed)
# Details: 10 µM unless noted
row,SMILES,growth
1,COc1ccc(C(=O)C(=O)c2ccccc2)cc1,94.2%
2,Cc1cc(Cl)c2c(Cl)ccc(Cl)c2n1,96.2%
3,O=[N+]([O-])c1ccc(-c2nc(N3CCOCC3)c3c4c(sc3n2)CCCC4)cc1,92.2%
4,O=S1(=O)CC(Br)C(Br)C1 (centres undefined),34.4% and 81.8%

# — PubChem BioAssay (NCI)
